Results filed as inconclusive are left out. Where a call stands in place of a potency, no number is given. Calls of active or inactive are those of the source. Calls follow the shape of the dose curve; as a rule, active = well fitted inhibition curve with a large enough effect; inconclusive = small, poorly fitted or top-dose-only effect; inactive = no such curve, though single readings can be large or run the other way.
molecular target: Retinaldehyde dehydrogenase 3 (Homo sapiens) (UniProt P47895); test: qHTS for Inhibitors of the Aldehyde Dehydrogenase Family (ALDH1A3) Primary screen (AID 2061315); settings: ALDH inhibition qHTS; series mostly up to 56 µM

Row | SMILES | Potency
1 | CN1[C@H]2C[C@H](OC(=O)[C@H](CO)c3ccccc3)C[C@@H]1[C@@H](O)C2 | inactive
2 | C=C1C2(C)CC3C(C)(O)C4=CC(=O)OC(C)(C)C4=CCC3(C)C13C(=O)OC(C)C3(O)C2=O (centres undefined) | inactive
3 | COc1cc(O)c2c(c1)/C=C/C[C@@H](O)[C@@H](O)C(=O)CCC[C@H](C)OC2=O | inactive
4 | C=C[C@H]1CN2CCC1C[C@H]2[C@H](O)c1ccnc2ccccc12 (some centres undefined) | inactive
5 | CC1=CC2/C=C(\C)CCC(O)C3OC(C)(C)OC3CC(=O)OC23C(=O)NC(CC(C)C)C3C1C (centres undefined) | inactive
6 | C=C[C@H]1CN2CC[C@H]1C[C@@H]2[C@@H](O)c1ccnc2ccccc12 | inactive
7 | C[C@]12CC[C@H](O[C@@H]3O[C@H](CO)[C@@H](O)[C@H](O)[C@H]3O)CC1CC[C@@H]1C2CC[C@]2(C)[C@@H](C3=CC(=O)OC3)CC[C@]12O (some centres undefined) | inactive
8 | OCc1nnc2n1-c1ccc(Cl)cc1C(c1ccccc1Cl)=NC2 | inactive
9 | COC1C=CC23c4cc5c(cc4COC2(O)CN(C)C3C1)OCO5 (centres undefined) | inactive
10 | C=C(C)[C@@]12O[C@@H]1[C@@]1(C)C(=C[C@H]2O)CC[C@@H](O)[C@@H]1C | inactive
11 | Cc1cccc(NC(=O)c2ccc(C(F)(F)F)cc2C(=O)O)n1 | inactive
12 | CC1=CC2(O)/C=C/C(C)(O)C(O)C(O)/C=C/C(=O)OC23C(=O)NC(CC(C)C)C3C1C (centres undefined) | inactive
13 | O=C(N[C@H]1CN2CCC1CC2)c1cc2cccc(Cl)c2s1 | inactive
14 | CC(=O)OC[C@]12C[C@H](O)C(C)=C[C@H]1O[C@@H]1[C@H](O)[C@@H](O)[C@@]2(C)[C@]12CO2 | inactive
